From ChEMBL document CHEMBL3988442, “University of Dundee, Small-Polar-MMV Screening Library” (2021)
For some assays here: Entries with a potency or affinity are not part of this list.

Tests used:
Parameters in all cases: scale not given: direction of the effect not stated beside the values
[1] = biological target: Protein translocase subunit SecA (Escherichia coli (strain K12)) (UniProt P10408); assay: Assay to Identify E. coli SecA ATPase Inhibitors; type: functional; conditions: 30 µM
[2] = biological target: T1, Ubiquitin-activating enzyme e1, putative (Leishmania donovani (strain BPK282A1)) (UniProt E9BSI1); assay: Leishmania donovani Ubiquitin Activating Enzyme (LdE1); type: functional; conditions: 30 µM
T1 sequence (whole entry): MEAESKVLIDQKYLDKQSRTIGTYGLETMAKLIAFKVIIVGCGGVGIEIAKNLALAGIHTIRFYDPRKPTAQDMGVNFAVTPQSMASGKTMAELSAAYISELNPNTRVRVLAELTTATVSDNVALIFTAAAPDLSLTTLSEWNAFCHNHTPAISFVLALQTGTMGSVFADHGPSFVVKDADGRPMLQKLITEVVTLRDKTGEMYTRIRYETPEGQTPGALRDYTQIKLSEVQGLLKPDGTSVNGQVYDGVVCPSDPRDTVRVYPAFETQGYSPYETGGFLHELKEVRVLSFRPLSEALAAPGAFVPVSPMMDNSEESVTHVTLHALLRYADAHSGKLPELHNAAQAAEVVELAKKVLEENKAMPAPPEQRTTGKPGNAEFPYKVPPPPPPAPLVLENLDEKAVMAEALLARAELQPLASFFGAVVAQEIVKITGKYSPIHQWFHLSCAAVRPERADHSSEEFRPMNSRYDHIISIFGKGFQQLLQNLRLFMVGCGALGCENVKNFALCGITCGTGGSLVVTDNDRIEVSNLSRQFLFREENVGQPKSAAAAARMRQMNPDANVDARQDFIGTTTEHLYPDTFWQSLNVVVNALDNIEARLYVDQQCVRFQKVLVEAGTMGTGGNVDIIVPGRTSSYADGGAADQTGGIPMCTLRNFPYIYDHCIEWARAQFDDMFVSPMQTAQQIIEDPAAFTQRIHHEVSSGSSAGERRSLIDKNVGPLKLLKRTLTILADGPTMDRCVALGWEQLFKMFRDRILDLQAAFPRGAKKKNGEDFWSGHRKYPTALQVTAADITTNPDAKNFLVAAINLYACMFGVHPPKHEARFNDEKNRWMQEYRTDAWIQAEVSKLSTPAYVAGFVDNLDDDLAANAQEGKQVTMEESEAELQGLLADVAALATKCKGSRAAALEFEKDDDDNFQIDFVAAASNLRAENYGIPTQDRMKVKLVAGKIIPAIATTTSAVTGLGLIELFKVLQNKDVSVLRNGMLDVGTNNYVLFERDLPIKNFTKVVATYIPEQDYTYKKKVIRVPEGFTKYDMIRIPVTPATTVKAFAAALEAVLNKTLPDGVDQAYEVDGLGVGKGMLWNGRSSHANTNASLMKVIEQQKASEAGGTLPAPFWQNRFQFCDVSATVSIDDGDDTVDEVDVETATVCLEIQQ

[3] = biological target: AMP-activated protein kinase, AMPK (Homo sapiens) (UniProt P54646+O43741+P54619+Q9UGJ0+Q9Y478+Q13131+Q9UGI9); assay: AMP-dependent Kinase enzyme assay. An in vitro enzyme assay that detects ADP turnover that is directly proportional to AMPK activity. This uses naive AMPK that is activated during the assay with MK-8722; type: functional; conditions: 30 µM
[4] = biological target: Sialic acid-binding Ig-like lectin 9 (Homo sapiens) (UniProt Q9Y336); assay: Hs-Siglec9 ALPHAscreen SOP 20170721; conditions: 10 µM
Sequence of Sialic acid-binding Ig-like lectin 9 (Homo sapiens) (Q9Y336 whole entry): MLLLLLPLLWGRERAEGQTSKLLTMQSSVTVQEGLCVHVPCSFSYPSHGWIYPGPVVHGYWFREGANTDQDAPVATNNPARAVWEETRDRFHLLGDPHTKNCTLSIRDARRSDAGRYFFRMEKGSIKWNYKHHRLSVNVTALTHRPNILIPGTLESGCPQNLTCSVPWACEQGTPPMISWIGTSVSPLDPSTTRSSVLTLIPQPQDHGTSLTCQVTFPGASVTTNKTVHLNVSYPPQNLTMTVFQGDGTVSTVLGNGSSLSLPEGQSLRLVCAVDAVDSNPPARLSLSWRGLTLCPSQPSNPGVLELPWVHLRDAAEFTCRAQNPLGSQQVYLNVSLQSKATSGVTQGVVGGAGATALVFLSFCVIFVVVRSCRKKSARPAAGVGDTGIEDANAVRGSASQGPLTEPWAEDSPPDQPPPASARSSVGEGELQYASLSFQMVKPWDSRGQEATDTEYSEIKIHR

Trypanosoma cruzi = assay: Trypanosoma cruzi phosphomannomutase and mannose-1-phosphate guanylyltransferase assay; type: functional; conditions: 10 µM
[5] = biological target: T2, Arginase-2, mitochondrial (Homo sapiens) (UniProt P78540); assay: in vitro enzyme assay to detect the production of urea directly proportional to the activity of Arginase II; type: functional; conditions: 33.3 µM; note: in the data most compounds retested in dose-response had high values
T2 sequence (whole entry): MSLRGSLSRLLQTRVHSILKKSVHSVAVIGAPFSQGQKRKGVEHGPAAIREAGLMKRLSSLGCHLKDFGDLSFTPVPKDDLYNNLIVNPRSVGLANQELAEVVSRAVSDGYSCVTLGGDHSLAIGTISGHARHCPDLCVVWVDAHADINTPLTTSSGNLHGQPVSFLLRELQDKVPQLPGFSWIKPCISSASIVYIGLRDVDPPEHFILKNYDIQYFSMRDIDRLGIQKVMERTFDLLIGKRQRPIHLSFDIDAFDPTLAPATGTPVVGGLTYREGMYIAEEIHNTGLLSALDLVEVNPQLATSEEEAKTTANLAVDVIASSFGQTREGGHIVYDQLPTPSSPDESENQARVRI

[6] = biological target: T3, Proteasome subunit beta (Trypanosoma cruzi) (UniProt O96673); assay: Trypanosoma cruzi proteasome chymotrypsin-like activity (TcProtChymo) assay.; note: in the data most compounds retested in dose-response had high values; type: functional; conditions: 9.37 µM
T3 sequence (whole entry): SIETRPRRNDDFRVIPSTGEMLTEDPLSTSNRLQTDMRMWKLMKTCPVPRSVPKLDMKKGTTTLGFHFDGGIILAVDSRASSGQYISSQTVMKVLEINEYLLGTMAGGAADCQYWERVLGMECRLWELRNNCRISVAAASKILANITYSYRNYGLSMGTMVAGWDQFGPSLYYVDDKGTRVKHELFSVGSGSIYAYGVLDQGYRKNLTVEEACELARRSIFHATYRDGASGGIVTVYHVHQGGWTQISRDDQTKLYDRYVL

Homo sapiens = organism: Homo sapiens; assay: To identify inhibition of the IFN signalling (Jak-Stat) pathway via expression of an eGFP reporter gene under the control of an IFN-stimulated response element (ISRE) containing MxA promoter.; type: functional; conditions: 30 µM
[7] = biological target: T4, Tyrosyl-tRNA synthetase, putative (Trypanosoma cruzi (strain CL Brener)) (UniProt Q4DSP6); assay: Trypanosoma cruzi tyrosyl tRNA synthetase (TcYRS) _High Tyrosine SOP; type: functional; conditions: 30 µM; note: in the data most compounds retested in dose-response had high values
T4 sequence (whole entry): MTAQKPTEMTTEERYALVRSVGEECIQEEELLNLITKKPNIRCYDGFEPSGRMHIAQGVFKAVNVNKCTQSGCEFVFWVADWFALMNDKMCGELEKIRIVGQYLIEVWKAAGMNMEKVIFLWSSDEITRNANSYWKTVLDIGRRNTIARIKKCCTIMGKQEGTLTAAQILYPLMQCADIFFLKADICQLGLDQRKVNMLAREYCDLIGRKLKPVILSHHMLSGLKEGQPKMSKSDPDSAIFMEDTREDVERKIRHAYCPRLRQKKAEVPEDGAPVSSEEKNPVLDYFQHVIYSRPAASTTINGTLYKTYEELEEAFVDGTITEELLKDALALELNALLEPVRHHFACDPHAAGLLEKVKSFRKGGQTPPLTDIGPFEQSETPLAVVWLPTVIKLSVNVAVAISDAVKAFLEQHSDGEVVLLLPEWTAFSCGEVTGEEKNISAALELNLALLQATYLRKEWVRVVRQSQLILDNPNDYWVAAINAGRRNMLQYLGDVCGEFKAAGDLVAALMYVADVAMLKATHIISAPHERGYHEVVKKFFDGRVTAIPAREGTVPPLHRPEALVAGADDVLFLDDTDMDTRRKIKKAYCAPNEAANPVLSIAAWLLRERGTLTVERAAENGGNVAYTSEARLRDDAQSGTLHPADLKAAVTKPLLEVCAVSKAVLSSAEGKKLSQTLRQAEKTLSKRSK

[8] = biological target: T4, Tyrosyl-tRNA synthetase, putative (Trypanosoma cruzi (strain CL Brener)); assay: Trypanosoma cruzi tyrosyl tRNA synthetase (TcYRS) SOP; type: functional; conditions: 30 µM
[9] = biological target: Chromo domain-containing protein 1 (Saccharomyces cerevisiae (strain ATCC 204508 / S288c) (Baker's yeast)) (UniProt P32657); assay: ScCHD-1 Enzyme Inhibition Assay; type: functional; conditions: 30 µM; note: in the data most compounds retested in dose-response had high values
Sequence of Chromo domain-containing protein 1 (Saccharomyces cerevisiae (strain ATCC 204508 / S288c) (Baker's yeast)) (P32657 whole entry, the tested form may be a part): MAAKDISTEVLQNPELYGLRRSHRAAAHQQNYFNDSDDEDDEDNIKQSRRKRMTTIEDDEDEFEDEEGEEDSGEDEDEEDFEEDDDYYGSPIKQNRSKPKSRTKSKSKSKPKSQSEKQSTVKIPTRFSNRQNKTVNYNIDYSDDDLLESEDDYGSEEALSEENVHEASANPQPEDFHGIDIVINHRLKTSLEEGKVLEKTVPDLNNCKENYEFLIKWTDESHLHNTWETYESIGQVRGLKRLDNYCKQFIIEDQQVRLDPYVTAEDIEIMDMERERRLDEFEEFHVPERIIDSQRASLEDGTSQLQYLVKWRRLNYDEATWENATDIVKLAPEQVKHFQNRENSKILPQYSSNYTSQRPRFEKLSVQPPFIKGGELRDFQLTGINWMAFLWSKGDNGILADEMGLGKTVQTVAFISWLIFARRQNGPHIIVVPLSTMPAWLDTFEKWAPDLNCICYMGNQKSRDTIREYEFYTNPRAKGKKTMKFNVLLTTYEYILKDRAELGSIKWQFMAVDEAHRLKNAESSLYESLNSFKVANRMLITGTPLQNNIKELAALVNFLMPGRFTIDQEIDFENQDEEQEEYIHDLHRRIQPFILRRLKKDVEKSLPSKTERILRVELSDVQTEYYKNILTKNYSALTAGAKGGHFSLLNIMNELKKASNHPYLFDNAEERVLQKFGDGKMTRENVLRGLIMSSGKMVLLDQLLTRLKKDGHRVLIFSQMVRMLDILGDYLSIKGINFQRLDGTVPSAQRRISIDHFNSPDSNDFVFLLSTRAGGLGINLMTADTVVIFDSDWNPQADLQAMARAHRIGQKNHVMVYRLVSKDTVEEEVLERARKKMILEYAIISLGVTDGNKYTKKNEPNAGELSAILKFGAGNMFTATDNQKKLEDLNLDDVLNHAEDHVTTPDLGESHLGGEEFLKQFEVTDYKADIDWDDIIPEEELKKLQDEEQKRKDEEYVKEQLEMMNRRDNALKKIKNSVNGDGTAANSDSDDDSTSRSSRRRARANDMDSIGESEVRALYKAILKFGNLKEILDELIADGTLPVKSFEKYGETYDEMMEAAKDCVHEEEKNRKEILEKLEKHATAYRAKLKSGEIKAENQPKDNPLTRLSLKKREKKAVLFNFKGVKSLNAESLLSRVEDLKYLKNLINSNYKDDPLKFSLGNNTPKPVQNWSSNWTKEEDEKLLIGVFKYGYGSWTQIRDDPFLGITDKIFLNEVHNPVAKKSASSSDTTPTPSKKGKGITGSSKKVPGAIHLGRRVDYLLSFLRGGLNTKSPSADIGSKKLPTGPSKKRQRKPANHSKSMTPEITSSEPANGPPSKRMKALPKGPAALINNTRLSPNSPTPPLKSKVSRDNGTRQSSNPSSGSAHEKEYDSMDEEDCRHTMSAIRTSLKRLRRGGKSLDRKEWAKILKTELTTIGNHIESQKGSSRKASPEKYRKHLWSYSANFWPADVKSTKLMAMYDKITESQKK

Sequence of Protein translocase subunit SecA (Escherichia coli (strain K12)) (P10408 whole entry): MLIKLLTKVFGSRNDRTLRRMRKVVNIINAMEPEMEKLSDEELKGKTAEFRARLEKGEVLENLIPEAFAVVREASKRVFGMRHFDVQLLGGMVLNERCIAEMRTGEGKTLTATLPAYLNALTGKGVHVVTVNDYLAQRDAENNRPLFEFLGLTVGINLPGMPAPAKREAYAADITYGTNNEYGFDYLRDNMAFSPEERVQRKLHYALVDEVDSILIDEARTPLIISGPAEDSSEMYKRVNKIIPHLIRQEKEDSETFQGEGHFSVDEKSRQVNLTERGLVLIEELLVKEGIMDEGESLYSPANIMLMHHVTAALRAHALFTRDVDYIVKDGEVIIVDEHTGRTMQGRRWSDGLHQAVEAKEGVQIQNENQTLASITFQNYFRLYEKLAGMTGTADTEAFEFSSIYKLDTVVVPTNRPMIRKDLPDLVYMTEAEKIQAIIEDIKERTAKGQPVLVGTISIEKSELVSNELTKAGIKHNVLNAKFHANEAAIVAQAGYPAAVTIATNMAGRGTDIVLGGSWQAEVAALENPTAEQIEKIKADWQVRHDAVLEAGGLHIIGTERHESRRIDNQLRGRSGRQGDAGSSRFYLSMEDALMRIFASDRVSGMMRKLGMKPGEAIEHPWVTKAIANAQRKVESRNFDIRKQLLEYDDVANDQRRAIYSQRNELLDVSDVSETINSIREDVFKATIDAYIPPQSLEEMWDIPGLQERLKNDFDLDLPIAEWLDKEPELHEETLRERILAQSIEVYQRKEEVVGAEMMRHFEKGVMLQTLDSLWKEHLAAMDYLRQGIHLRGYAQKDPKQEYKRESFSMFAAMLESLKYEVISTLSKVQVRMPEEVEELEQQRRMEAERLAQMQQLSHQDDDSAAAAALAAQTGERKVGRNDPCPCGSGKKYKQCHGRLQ

Structure (SMILES) | Percent Effect [1] | Percent Effect [2] | Percent Effect [3] | Percent Effect [4] | Percent Effect (Trypanosoma cruzi) | Percent Effect [5] | Percent Effect [6] | Percent Effect (Homo sapiens) | Percent Effect [7] | Percent Effect [8] | Percent Effect [9]
Cc1nn(C)c(Cl)c1C1CCCN1c1ncnc2sccc12 (configuration not stated) | -6.84% | -2.67% | -2.13% | 8.98% | 5.36% | 7.29% | 1.4% | 35.8% | 0.546% | 3.7% | 0.644%
Cc1ccc(-c2nc(CNCCn3cccn3)cs2)o1 | 1.6% | -429% | 4.22% | -1.49% | 1.13% | 4.6% | 8.19% | 10.3% | 11.3% | 4.88% | 1.79%
CN(C)C(=O)N1CCN(CCn2nc3ccccn3c2=O)CC1 | 0.243% | 7.89% | 0.915% | -3.62% | -6.13% | 0% | 20.8% | 3.27% | 6.38% | 5.2% | -5.93%
CC(C)OCCCNC(=O)c1ccc(-c2ccco2)[nH]c1=O | -4.6% | 10.8% | 60.2% | -6.26% | -7.83% | -1.6% | 10.1% | 12.9% | 6.4% | 11.1% | -5.48%
COc1ccccc1CC(=O)N1CCC(NCc2cc[nH]c2)CC1 | -0.99% | 18.9% | -7.09% | -3.31% | 4.92% | 5.36% | 16.3% | 5.88% | 11.9% | 23.2% | -7.56%
Cc1nc(C)n(CC2CCCCN2CCCS(=O)(=O)N(C)C)n1 (configuration not stated) | 4.38% | 16.2% | -12.4% | 5.89% | 2.7% | 3.33% | 11.9% | 4.05% | 4.76% | 7.32% | -0.511%
Cc1ccc(NC2CCN(C(=O)COc3cccnc3)CC2)nn1 | -5.07% | 21.5% | -3.6% | -4.99% | -0.923% | -1.94% | 14.1% | 12.9% | 4.17% | 15.2% | -15.5%
CS(=O)(=O)NC1CCCN(C(=O)NCc2cccnc2)C1 (configuration not stated) | -2.71% | 15.6% | 3.96% | 1.09% | 2.25% | 1.9% | 14.2% | -2.36% | 7.62% | 18.8% | -11.9%
CN(Cc1cccc(O)c1)CC1CCCN(CCc2ccc(Cl)cc2)C1 (configuration not stated) | -6.32% | -13.5% | 1.05% | 9.76% | 2.64% | 4.22% | -2.32% | 27.2% | 4.3% | 11.1% | -0.68%
O=C(Nc1ccccc1F)N(CCO)Cc1ccsc1 | -4.39% | 0% | 2.24% | 1.32% | -3.76% | -1.92% | -2.51% | 29.1% | -1.47% | -4.88% | 10.7%
O=C(N1CCOCC1)[C@@]12CCO[C@@H]1CCN(CCN1CCCCC1)C2 | -0.594% | 14.7% | -0.279% | -2.46% | 1.18% | -4.05% | 20.9% | -2.62% | -6.35% | 15.4% | -11.6%
CCn1ccnc1CN1CCN(C(C)C(=O)NC2CCCCC2)CC1 (configuration not stated) | -6.02% | 5.26% | -1.96% | -3.82% | -7.71% | 0.766% | 5.68% | 24.7% | -3.43% | -4.88% | 5.81%
COCCN1CCC2(CCN(Cc3nccs3)CC2)C1=O | -1.23% | -2.67% | -1.24% | 5.18% | -5.79% | -11.7% | 2.91% | -7.71% | 6.25% | 2.5% | 0.122%
Cc1ccc(CN2CC[C@H]3OCC[C@@H](C(=O)NC4CC4)[C@@H]3C2)o1 | -6.72% | 5.41% | -20.2% | -9.85% | -4.01% | 1.59% | 7.75% | 11.3% | -1.08% | -2.56% | -0.126%
COc1cc(CN2CC[C@@]3(CCCO3)[C@@H](O)C2)ccc1F | -3.6% | 14.9% | 6.46% | -2.68% | 2.96% | 0.696% | 3.74% | -18.1% | 6.45% | 16.9% | -12.2%
CN(C)C(=O)c1ccc2c(c1)N(C)C(CC(=O)NCc1ccno1)CO2 (configuration not stated) | -0.872% | 6.94% | -9.68% | 0.254% | 1.85% | 15% | 20.7% | 18.1% | 7.37% | 10.3% | -2.72%
COC(=O)N1CCCC(C(=O)NCc2cc3cccc(OC)c3o2)C1 (configuration not stated) | -4.05% | 7.59% | 3.35% | 19.5% | -2.36% | 2.28% | -2.54% | -18.3% | 3.45% | 8.86% | -3.44%
O=C(NC1(c2cccc(F)c2)CCOCC1)c1ccccn1 | -5.05% | 2.6% | -0.416% | 0.357% | -4.03% | 2.76% | 0.499% | 14.4% | -6.45% | -6.17% | 2.74%
CCCc1cc(NC2CCc3ncnn3C2)n2ncnc2n1 (configuration not stated) | -4.43% | 5.48% | 7.3% | -5.57% | -2.74% | -0.455% | 10.1% | 17.2% | 2.15% | 7.5% | -3.04%
Cc1csc(N2CCN(C(=O)CCC(=O)c3ccc(C)s3)CC2)n1 | -3.76% | 8.11% | -7.25% | 1.58% | 1.79% | -12.4% | 13.5% | 23% | 7.39% | 25.9% | 17.6%
CO[C@H]1CO[C@@]2(CCCN(C(=O)C3=CCCCC3)C2)C1 | -5.62% | 13.3% | 1.22% | -1.82% | 1.35% | -47.5% | 8.03% | 0.996% | 3.12% | 2.5% | -8%
CCc1nc(CN(C)CC(c2cccs2)N2CCOCC2)no1 (configuration not stated) | -2.58% | 27% | -3.84% | -3.75% | 1.76% | -2.4% | 10.6% | 13.9% | 6.93% | 23.2% | -7.57%
